Compounds with a hit are over-represented: about 12% of the library has one in this group of screens.
HP1b chromo inh: HTS for Inhibitors of HP1-beta Chromodomain Interactions with Methylated Histone Tails; hit rate 0.56% among 390,000; Potency, µM (titrated, usually from 114 µM), for inactives: top-dose activity change, negative = inhibition, hits mostly inhibitors; AlphaScreen HP1-beta / biotin-H3K9me3 peptide binding; AID 540317, 2011; note: nearly all actives have a fitted effect of over 70% in size
Target sequence (P83916 whole entry, looked up): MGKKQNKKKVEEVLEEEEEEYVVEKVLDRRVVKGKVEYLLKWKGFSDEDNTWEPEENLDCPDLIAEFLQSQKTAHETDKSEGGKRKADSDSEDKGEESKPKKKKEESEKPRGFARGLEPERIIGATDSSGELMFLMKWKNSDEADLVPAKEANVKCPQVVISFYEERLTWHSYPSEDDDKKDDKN
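HP1-beta protein (50 nM final) preincubated 30 min at room temperature with biotinylated H3(1-18)K9me3 peptide (50 nM) in PBS pH 7.4, 0.01% Tween-20, then compound added for 30 min. AlphaScreen streptavidin donor/nickel chelate acceptor beads (10 ug/mL final), 30 min dark, luminescence read.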
TDP1 block: qHTS Assay for Inhibitors of Tyrosyl-DNA Phosphodiesterase (TDP1); Tyrosyl-DNA phosphodiesterase 1 (Homo sapiens), Q9NUW8; AID 485290, 2010; recombinant TDP1, AlphaScreen DNA substrate cleavage; hit rate 0.28% among 350,000; Potency, µM (highest dose often 130 µM), without a hit: at the highest dose activity change, negative = inhibition, usual class: inhibitors; note: % is set by controls: 0 for no effect and ±100 for the full control effect; nearly all actives have a fitted effect of over 40% in size
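Recombinant E. coli-expressed Tdp1 (1 nM) preincubated with compound 15 min at RT, then 5'-biotin/3'-phosphotyrosine-FITC DNA substrate (15 nM) added for 5 min. AlphaScreen beads (10 ug/ml) added, 10 min RT; tyrosine-FITC cleavage read as signal loss.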
JMJD2A Tudor inh: qHTS Assay for Inhibitors of JMJD2A-Tudor Domain; Lysine-specific demethylase 4A (Homo sapiens), O75164; AlphaScreen JMJD2A-Tudor / H3K4me3 peptide binding; Potency, µM (titrated, usually from 114 µM), inactives show at the top dose activity change, negative = inhibition, hits mostly inhibitors; hit rate 4.4% among 390,000; note: % is set by controls: 0 for no effect and ±100 for the full control effect; nearly all actives have a fitted effect of over 50% in size
G9a inh: qHTS Assay for Inhibitors of Histone Lysine Methyltransferase G9a; Potency, µM (series often up to 102 µM), for inactives: top-dose activity, negative = inhibition, most hits filed as inhibitors; Histone-lysine N-methyltransferase EHMT2 (Homo sapiens), Q96KQ7; G9a H3K9 monomethylation, AlphaScreen, 2 h; AID 504332, 2011; hit rate 8.8% among 350,000; note: % is set by controls: 0 for no effect and ±100 for the full control effect; nearly all actives have a fitted effect of over 75% in size
Target sequence (Q96KQ7 913-1193 limits assumed): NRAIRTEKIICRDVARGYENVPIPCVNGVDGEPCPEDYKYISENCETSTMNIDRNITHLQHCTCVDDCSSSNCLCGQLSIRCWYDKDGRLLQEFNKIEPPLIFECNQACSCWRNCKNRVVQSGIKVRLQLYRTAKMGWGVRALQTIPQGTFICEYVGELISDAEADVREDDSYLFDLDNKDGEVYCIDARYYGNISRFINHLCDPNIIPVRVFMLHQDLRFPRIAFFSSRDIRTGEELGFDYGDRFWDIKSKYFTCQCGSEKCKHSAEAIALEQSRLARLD
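Using a bead-based AlphaScreen, monomethylated H3K9 product from 2 h room-temperature reactions (G9a 20 nM, peptide 500 nM, SAM 20 uM) was detected with 0.5 ug/mL rabbit anti-H3K9me1 antibody.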
BAZ2B inh: qHTS Assay for Inhibitors of BAZ2B; Bromodomain adjacent to zinc finger domain protein 2B (Homo sapiens), Q9UIF8; AlphaScreen BAZ2B-H3K14Ac peptide displacement; Potency, µM (titrated, usually from 114 µM), without a hit: top-dose activity change, negative = inhibition, actives largely listed as inhibitors; hit rate 4.4% among 360,000; note: % is set by controls: 0 for no effect and ±100 for the full control effect; nearly all actives have a fitted effect of over 60% in size
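Inhibition is scored as reduced AlphaScreen emission. The BAZ2B/b-H3(5-23)K14Ac complex (50 nM each) in PBS pH 7.4, 0.01% Tween-20 meets compound (up to 110 uM) for 30 min at RT before bead addition.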
Sfp inh: qHTS Assay for Inhibitors of Bacillus subtilis Sfp phosphopantetheinyl transferase (PPTase); AID 1490, 2009; 4'-phosphopantetheinyl transferase ffp (Bacillus subtilis), Q9F4F7; hit rate 3.5% among 310,000; Potency, µM, for inactives: largest response in the series, negative = inhibition, most hits filed as inhibitors; Biochemical Sfp PPTase activity, qHTS;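 note: the enzyme is Sfp with the accession as filed and its product quenches rhodamine fluorescence; 0% = enzyme reaction without inhibitor and -100% = no enzyme wells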
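Step 1, compound plus 15 nM Sfp-PPTase, 15 min, room temperature. Step 2, add rhodamine-CoA (5 uM) and BHQ-2-YbbR (12.5 uM). Step 3, read 525/598 nm fluorescence at 0 and 30 min.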
* = called active by the depositor; ? = inconclusive; / = not tested or not shown; ! = not active in a repeat; [ ] = another dose, or the depositor's remark. Calls come from the whole dose curve; as a rule, active = well fitted curve in the direction sought with a large enough effect; inconclusive = small, poorly fitted or top-dose-only effect, or another doubt; inactive = no such curve, though single readings can be large; an effect the other way counts as inactive or inconclusive. Potency is the fitted concentration of half-maximal effect.

SMILES	HP1b chromo inh	TDP1 block	JMJD2A Tudor inh	G9a inh	BAZ2B inh	Sfp inh
CCOC(=O)c1sc(N2C(=O)C(O)=C(C(=O)c3ccco3)C2c2ccco2)nc1C (stereo not given)	?	3.8%	15.8µM*	8.91µM*	?	-19.3%
CCOc1ccc(/C=C2\SC(=S)N(NS(=O)(=O)c3ccccc3)C2=O)cc1OC	-8.6%	/	?	/	?	-24.4%
O=C(CN1C(=O)NC2(CCCC2)C1=O)OCc1ccc(Cl)c(Cl)c1	30.2%	/	-11.7%	11.5%	-7.5%	/
Cc1ccc(OCCNCC(O)COc2ccccc2)cc1 (stereo not given)	-11.4%	/	56.2µM*	?	50.1µM*	-20.9%
COc1ccc(/C=C/C(=O)C2CC2)cc1COc1cccc(C)c1C	85.2%	/	26.0%	146.4%	-3.3%	-14.3%
CN1CCN(CCOc2ccc(-c3ccccc3)cc2)CC1	10.0%	7.3%	-34.8%	50.1µM*	?	-24.7%
COc1ccc(NC(=O)CC2C(=O)N(c3cccc(OC)c3)C(=O)N2Cc2ccc3c(c2)OCO3)cc1 (stereo not given)	10.3%	-1.3%	-22.8%	-6.9%[59 µM]	-7.1%	/
C=CCN(CC=C)C(=S)NC(=O)/C=C/c1ccccc1	?	0.0%	22.4µM*	17.0%[59 µM]	5.9%	3.4%
O=C(O)CCc1ccc(-c2cccs2)n1Cc1ccco1	4.9%	0.0%	?	?	50.1µM*	25.1µM*
CC(C)(C)c1nc2ccccc2[nH]1	-4.0%	3.5%	79.4µM*	?	-8.5%	-4.7%
COc1cc(/C=N/NS(=O)(=O)c2ccc(C(C)(C)C)cc2)cc([N+](=O)[O-])c1O	?	/	56.2µM*	17.8µM*	?	-5.1%
CC(C)=NNc1nc2c(c(=O)n(C)c(=O)n2C)n1C	9.9%	/	-21.9%	/	?	22.4µM*
CCCNS(=O)(=O)c1ccc(-n2cnnn2)c(OC)c1	46.4%	8.3%	-9.2%	3.3%	-2.7%	9.5%
O=C1C=C(c2ccc(F)cc2OCc2ccccc2)C[C@@H](c2ccc(F)cc2)C1	91.5%	-0.1%	2.1%	-17.3%[0.501 µM]	-6.7%	/
CC(C)(C)NC(=O)CSc1nc2scc(-c3ccccc3)c2c(=O)[nH]1	21.8%	5.5%	-6.4%	6.5%[59 µM]	0.9%	2.4%
O=C(Nc1cc(C(F)(F)F)ccc1Cl)C(O)Cc1ccccc1 (stereo not given)	/	-6.0%	6.2%	/	/	/
O=C1CC(c2ccco2)CC2=C1C1c3ccccc3C(=O)N1c1ccccc1N2 (stereo not given)	-12.1%	7.7%	-23.2%	17.8µM*	?	20µM*
COc1ccc(OC)c(CNC(=O)c2ccc(NC(=O)c3nsc4ccccc34)cc2)c1	-1.7%[57 µM]	-2.7%	-17.5%	14.3%[59 µM]	-3.5%	/
O=S(=O)(Nc1cccc(Cl)c1)c1ccc2oc(=S)[nH]c2c1	-15.1%	8.0%	20µM*	25.1µM*	/	10.7%
O=C(O)c1cccc(-c2ccc3c(c2)OCO3)c1	45.6%	5.4%	-9.6%	-11.5%	-9.8%	11.4%
Cc1ccc(CN2CC(C(=O)NCCCn3nc(C)cc3C)CC2=O)cc1 (stereo not given)	22.1%	/	-6.1%	/	/	/
Cc1cc(C)n2nc(C(=O)OCC(=O)NNC(=O)c3ccc(Cl)cc3)nc2n1	7.9%	/	-17.2%	-7.5%[2.33 µM]	10.5%	/
CCOC(=O)N1CCN(C(=O)C2CCN(S(=O)(=O)c3ccc(NC(C)=O)cc3)CC2)CC1	35.6%	3.9%	0.0%	20.7%	-11.6%	16.2%
